Records with an inconclusive call do not appear. A call without a number means that no potency is given here. Calls of active or inactive are those of the source. Unless noted, calls come from the whole dose curve; as a rule, active = well fitted curve in the direction sought with a large enough effect in the repeat runs; inconclusive = weak or mixed curves; inactive = no such curve, though single readings can be large; an effect the other way counts as inactive or inconclusive.

Androgen receptor (Homo sapiens), sequence (P10275 whole entry, looked up): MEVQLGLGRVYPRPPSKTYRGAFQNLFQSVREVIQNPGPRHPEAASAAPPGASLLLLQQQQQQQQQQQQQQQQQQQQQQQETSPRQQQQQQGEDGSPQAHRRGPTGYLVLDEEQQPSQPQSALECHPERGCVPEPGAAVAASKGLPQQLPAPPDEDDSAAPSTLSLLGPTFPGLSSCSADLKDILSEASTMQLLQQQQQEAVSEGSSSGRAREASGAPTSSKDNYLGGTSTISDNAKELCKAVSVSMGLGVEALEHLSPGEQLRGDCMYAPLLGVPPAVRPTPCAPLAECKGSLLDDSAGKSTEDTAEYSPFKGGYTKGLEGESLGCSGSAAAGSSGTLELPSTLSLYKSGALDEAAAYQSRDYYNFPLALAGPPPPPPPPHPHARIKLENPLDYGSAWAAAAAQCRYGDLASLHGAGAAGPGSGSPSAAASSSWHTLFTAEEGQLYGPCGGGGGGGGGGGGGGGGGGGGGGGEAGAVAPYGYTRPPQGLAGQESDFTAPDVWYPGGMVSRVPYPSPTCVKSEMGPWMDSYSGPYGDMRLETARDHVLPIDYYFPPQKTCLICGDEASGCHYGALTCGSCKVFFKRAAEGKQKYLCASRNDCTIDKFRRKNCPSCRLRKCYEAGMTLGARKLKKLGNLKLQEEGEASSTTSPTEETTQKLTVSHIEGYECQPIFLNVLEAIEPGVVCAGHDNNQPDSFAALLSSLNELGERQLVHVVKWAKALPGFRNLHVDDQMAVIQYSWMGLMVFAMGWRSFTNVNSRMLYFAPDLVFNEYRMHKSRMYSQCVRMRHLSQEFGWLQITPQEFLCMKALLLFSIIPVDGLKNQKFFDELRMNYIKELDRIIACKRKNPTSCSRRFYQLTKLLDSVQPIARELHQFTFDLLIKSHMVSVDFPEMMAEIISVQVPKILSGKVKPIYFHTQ

Test system in the first test: not listed separately
As to the kind of experiment: qHTS assay for identifying genotoxic compounds that show differential cytotoxicity against isogenic chicken DT40 cell lines with known DNA damage response pathways - Rad54/Ku70 mutant cell line (AID 743015). Note: nearly all actives have a fitted effect of over 60% in size. Note: potency is the fitted concentration of half-maximal effect. The following applies: DT40 Rad54/Ku70 mutant viability, CellTiter-Glo, 40 h; series mostly up to 66.8 µM.
For the compound `O=C1Nc2ccc([N+](=O)[O-])cc2C1=O`, the Potency entry is “inactive”.

As for `CCCCCCCCCC/C=C/C#N`, the Potency entry was “inactive”.

Regarding `CCOC(=O)C(Br)c1ccccc1` (stereo not drawn), the Potency result is “inactive”.

For the compound `CC(=O)N[C@@H](CC(C)C)C(=O)O`, the Potency result is “inactive”.

Take `CC1(C)S[C@@H]2[C@H](NC(=O)C(C(=O)O)c3ccccc3)C(=O)N2[C@H]1C(=O)O` (stereo partly drawn): the Potency entry is “inactive”.

For the compound `NC(=O)Cc1cccc(C(=O)c2ccccc2)c1N`, the Potency result is “inactive”.

In the case of `CCN1CC(CCN2CCOCC2)C(c2ccccc2)(c2ccccc2)C1=O` (stereo not drawn), the Potency entry was “inactive”.

For `Cc1c(N)cccc1N`, the Potency was 14 µM (active).

On to `CC/C=C\CCOC(=O)C(C)C`, for which the Potency result was “inactive”.

Take `CCCCCOc1ccc(C2SC(=O)NC2=O)cc1OCC` (stereo not drawn): the Potency entry is “inactive”.

With `C=C(C)C(=O)OCCOP(=O)(O)O`, the Potency entry is “inactive”.

For the compound `CCCNC(C)C(=O)Nc1c(C)csc1C(=O)OC` (stereo not drawn), the Potency result was “inactive”.

For the compound `CC1(O)CSC(C)(O)CS1` (stereo not drawn), the Potency is 61.1 µM (active).

In the case of `CN1[C@@H]2CC[C@H]1CC(OC(=O)c1c[nH]c3ccccc13)C2` (stereo partly drawn), the Potency entry was “inactive”.

In the case of `OCCN(CCO)CCN(CCO)CCO`, the Potency entry was “inactive”.

For the compound `Cc1c[nH]c(=S)[nH]c1=O`, the Potency entry is “inactive”.

For `CC(C)=CCC[C@](C)(O)[C@@H]1CC=C(C)CC1`, the Potency entry is “inactive”.

Consider `O=CCCc1ccccc1`, for which the Potency result is “inactive”.

Test system in the next test: not listed separately
The test is described as follows: qHTS assay to identify small molecule antagonists of the androgen receptor (AR) signaling pathway - cell viability counter screen (AID 743033; note: nearly all actives have a fitted effect of over 45% in size). The following applies: AR-bla HEK293 viability, CellTiter-Glo luminescence, 16 h; series mostly up to 58.5 µM. On the technique in general: In qHTS, concentration-response curves come from the screen itself.
In the case of `O=C1Nc2ccc([N+](=O)[O-])cc2C1=O`, the compound was called inactive.

As to `CCCCCCCCCC/C=C/C#N`, the call was inactive.

Take `CCOC(=O)C(Br)c1ccccc1` (stereo not drawn): the outcome was inactive.

`CC(=O)N[C@@H](CC(C)C)C(=O)O`: the compound was called inactive.

With `CC1(C)S[C@@H]2[C@H](NC(=O)C(C(=O)O)c3ccccc3)C(=O)N2[C@H]1C(=O)O` (stereo partly drawn), the call was inactive.

With `NC(=O)Cc1cccc(C(=O)c2ccccc2)c1N`, the call was inactive.

Consider `CC(C)CCCCCCc1ccc(OCCOCCO)cc1`, for which the compound was called inactive.

As to `Cc1c(C(=O)NCCO)[n+](=O)c2ccccc2n1[O-]`, the result was inactive.

With `CCN1CC(CCN2CCOCC2)C(c2ccccc2)(c2ccccc2)C1=O` (stereo not drawn), the compound was classed as inactive.

As to `CCCNC(C)(C)COC(=O)c1ccccc1`, the compound was classed as inactive.

In the case of `CC/C=C\CCOC(=O)C(C)C`, the compound was classed as inactive.

On to `CCCCCOc1ccc(C2SC(=O)NC2=O)cc1OCC` (stereo not drawn), for which the compound was called inactive.

For the compound `C=C(C)C(=O)OCCOP(=O)(O)O`, the outcome was inactive.

As to `CC(C)CC(=O)OCc1ccccc1`, the compound was classed as inactive.

As for `CCCNC(C)C(=O)Nc1c(C)csc1C(=O)OC` (stereo not drawn), the outcome was inactive.

`Cc1ccccc1C(=O)Nc1ccc(C(=O)N2CCCC(O)c3cc(Cl)ccc32)c(C)c1` (stereo not drawn): the call was inactive.

With `CC1(O)CSC(C)(O)CS1` (stereo not drawn), the result was inactive.

Turning to `CN1[C@@H]2CC[C@H]1CC(OC(=O)c1c[nH]c3ccccc13)C2` (stereo partly drawn), the outcome was inactive.

For the compound `CN1CCN(C2=Nc3ccccc3Oc3ccc(Cl)cc32)CC1`, the call was inactive.

For `OCCN(CCO)CCN(CCO)CCO`, the call was inactive.

As for `CC(C)NCC(O)COc1ccc(CCOCC2CC2)cc1` (stereo not drawn), the compound was classed as inactive.

On to `c1ccc(CN(CC2=NCCN2)c2ccccc2)cc1`, for which the outcome was inactive.

On to `CC(C)=CCC[C@](C)(O)[C@@H]1CC=C(C)CC1`, for which the outcome was inactive.

As for `CCOc1ccc2nc(N)sc2c1`, the outcome was inactive.

As to `O=CCCc1ccccc1`, the outcome was inactive.

Another test concerns the target Androgen receptor (Homo sapiens) (UniProt P10275). As to the kind of experiment: qHTS assay to identify small molecule antagonists of the androgen receptor (AR) signaling pathway (AID 743035; active = well fitted inhibition curve with a large enough effect in the signal ratio in the repeat runs, not every such curve was filed as active; the % refers to the signal ratio). The following applies: HEK293 AR-UAS-bla, R1881-stimulated, beta-lactamase FRET, 16 h; series mostly up to 58.5 µM. Put shortly:
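Using qHTS, AR-UAS-bla GripTite HEK293 cells received compound, then R1881, and were cultured 16 h at 37C/5% CO2 before a 2 h room-temperature LiveBLAzer B/G FRET substrate step and fluorescence measurement.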
In the case of `CC(C)CCCCCCc1ccc(OCCOCCO)cc1`, the Potency result is “inactive”.

Consider `Cc1c(C(=O)NCCO)[n+](=O)c2ccccc2n1[O-]`, for which the Potency result is “inactive”.

As for `CC1(O)CSC(C)(O)CS1` (stereo not drawn), the Potency entry is “inactive”.

In the case of `OCCN(CCO)CCN(CCO)CCO`, the Potency result is “inactive”.

The target is the same in another test. The test is described as follows: qHTS assay to identify small molecule agonists of the androgen receptor (AR) signaling pathway (AID 743036; active = well fitted activation curve with a large enough effect in the signal ratio in the repeat runs, with a control signal flat, not every such curve was filed as active; the % refers to the signal ratio). The following applies: HEK293 AR-UAS-bla GripTite, beta-lactamase FRET ratio, 16 h; series mostly up to 62.4 µM. A digest of the protocol:
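Fluorescence from a beta-lactamase FRET substrate served as read-out in AR-UAS-bla GripTite HEK293 cells. Cells were treated with DMSO-dissolved compounds for 16 h at 37C, then with LiveBLAzer B/G substrate for 2 h at room temperature.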
In the case of `CC(C)CCCCCCc1ccc(OCCOCCO)cc1`, the result was inactive.

As to `Cc1c(C(=O)NCCO)[n+](=O)c2ccccc2n1[O-]`, the result was inactive.

Regarding `CCCCCOc1ccc(C2SC(=O)NC2=O)cc1OCC` (stereo not drawn), the result was inactive.

For the compound `CC1(O)CSC(C)(O)CS1` (stereo not drawn), the outcome was inactive.

Another test has the same target. The test is described as follows: qHTS assay to identify small molecule agonists of the androgen receptor (AR) signaling pathway using the MDA cell line (AID 743040; note: nearly all actives have a fitted effect of over 20% in size). The following applies: MDA-kb2 AR-luc cells, MMTV luciferase, 16 h; series mostly up to 70.3 µM. Put shortly:
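After a 5 h incubation at 37C and 0% CO2, MDA-kb2 reporter cells were dosed with compounds in DMSO and kept 16 h under the same conditions. Luciferase activity was then read as luminescence with ONE-Glo.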
For the compound `CC(C)CCCCCCc1ccc(OCCOCCO)cc1`, the Potency entry was “inactive”.

In the case of `Cc1c(C(=O)NCCO)[n+](=O)c2ccccc2n1[O-]`, the Potency result was “inactive”.

As for `CCCCCOc1ccc(C2SC(=O)NC2=O)cc1OCC` (stereo not drawn), the Potency entry was “inactive”.

Take `CC1(O)CSC(C)(O)CS1` (stereo not drawn): the Potency entry is “inactive”.

For the compound `OCCN(CCO)CCN(CCO)CCO`, the Potency result is “inactive”.

Test system in the next test: not listed separately
The test is described as follows: qHTS assay to identify small molecule antagonists of the androgen receptor (AR) signaling pathway using the MDA cell line - cell viability counter screen (AID 743041; note: nearly all actives have a fitted effect of over 45% in size). The following applies: MDA-kb2 viability, CellTiter-Fluor, 16 h, cells co-treated with R1881 androgen agonist; series mostly up to 70.3 µM. Put shortly: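 R1881-driven MDA-kb2 AR-luc cells, 3,000/well, were dosed with library compounds for 16 h; cell health came from CellTiter-Fluor fluorescence in the reporter wells.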
`CCN(CC)C(=O)N(CC)CC`: the Potency result is “inactive”.

On to `CCCCCCCCCC/C=C/C#N`, for which the Potency result is “inactive”.

Consider `CCOC(=O)C(Br)c1ccccc1` (stereo not drawn), for which the Potency entry was “inactive”.

Regarding `CC(=O)N[C@@H](CC(C)C)C(=O)O`, the Potency entry is “inactive”.

Consider `CCCCNC(=S)NCCCC`, for which the Potency result is “inactive”.

Turning to `CC1(C)S[C@@H]2[C@H](NC(=O)C(C(=O)O)c3ccccc3)C(=O)N2[C@H]1C(=O)O` (stereo partly drawn), the Potency entry was “inactive”.

In the case of `NC(=O)Cc1cccc(C(=O)c2ccccc2)c1N`, the Potency entry was “inactive”.

For the compound `CC(C)CCCCCCc1ccc(OCCOCCO)cc1`, the Potency entry is “inactive”.

`Cc1c(C(=O)NCCO)[n+](=O)c2ccccc2n1[O-]`: the Potency entry was “inactive”.

Turning to `CCN1CC(CCN2CCOCC2)C(c2ccccc2)(c2ccccc2)C1=O` (stereo not drawn), the Potency result is “inactive”.

`Cc1c(N)cccc1N`: the Potency result is “inactive”.

As for `CCCNC(C)(C)COC(=O)c1ccccc1`, the Potency result was “inactive”.

With `CC/C=C\CCOC(=O)C(C)C`, the Potency entry was “inactive”.

Turning to `CCCCC(=O)O[C@]1(C(=O)CO)[C@H](C)C[C@H]2[C@@H]3CCC4=CC(=O)C=C[C@]4(C)[C@@]3(F)[C@@H](O)C[C@@]21C`, the Potency result was “inactive”.

On to `CCCCCOc1ccc(C2SC(=O)NC2=O)cc1OCC` (stereo not drawn), for which the Potency result was “inactive”.

For the compound `C=C(C)C(=O)OCCOP(=O)(O)O`, the Potency result was “inactive”.

With `CC(C)CC(=O)OCc1ccccc1`, the Potency entry was “inactive”.

For the compound `NC1=NCC2c3ccccc3Cc3ccccc3N12` (stereo not drawn), the Potency entry was “inactive”.

`CCCNC(C)C(=O)Nc1c(C)csc1C(=O)OC` (stereo not drawn): the Potency entry is “inactive”.

Take `Cc1ccccc1C(=O)Nc1ccc(C(=O)N2CCCC(O)c3cc(Cl)ccc32)c(C)c1` (stereo not drawn): the Potency entry was “inactive”.

As to `OCc1ccccc1O`, the Potency entry is “inactive”.

Turning to `O=C(CC(=O)C(F)(F)F)c1ccccc1`, the Potency result was “inactive”.

Regarding `CC1(O)CSC(C)(O)CS1` (stereo not drawn), the Potency result was “inactive”.

In the case of `CN1CCN(C2=Nc3ccccc3Oc3ccc(Cl)cc32)CC1`, the Potency entry is “inactive”.

Regarding `CC(C)NC[C@@H](O)COc1cccc2ccccc12`, the Potency result is “inactive”.

As for `CCCCCCCCCCCCCCCCOP(=O)([O-])OCC[N+](C)(C)C`, the Potency entry was “inactive”.

Regarding `OCCN(CCO)CCN(CCO)CCO`, the Potency entry was “inactive”.

As for `CC(C)NCC(O)COc1ccc(CCOCC2CC2)cc1` (stereo not drawn), the Potency result is “inactive”.

In the case of `c1ccc(CN(CC2=NCCN2)c2ccccc2)cc1`, the Potency entry was “inactive”.

Take `CC(C)=CCC[C@](C)(O)[C@@H]1CC=C(C)CC1`: the Potency entry is “inactive”.

As to `CCOc1ccc2nc(N)sc2c1`, the Potency entry was “inactive”.

`O=CCCc1ccccc1`: the Potency result is “inactive”.

The values are drawn from PubChem BioAssay (Tox21).
